Rab9 prom act = qHTS Assay for Rab9 Promoter Activators | Huh7 Rab9 promoter-luciferase reporter, luminescence, 24 h | Potency, µM (top dose mostly 9.22 µM), inactives show at the highest dose activation, negative = inhibition, hits mostly activators | 2.8% of 320,000 active | AID 485297, 2010; also: % of control where 0% means no effect; nearly all actives have a fitted effect of over 60% in size
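Rab9 promoter-driven luciferase in stably transfected Huh7 cells; 1500 cells/well rested 2 h, exposed to compound in DMSO for 24 h at 37 °C, 5% CO2. Luminescence read 10 min after adding luciferase reagent at ambient temperature.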
ELG1 DNA repair = qHTS screen for small molecules that inhibit ELG1-dependent DNA repair in human embryonic kidney (HEK293T) cells expressing luciferase-tagged ELG1; HEK293T ELG1-luciferase reporter, luminescence, 16 h; DNA damage induced by 5-fluorouridine; Potency, µM (series often up to 46.1 µM), for the others: top-dose activity change, negative = inhibition, most hits filed as inhibitors; 2.3% of 330,000 active; also: % is scaled to controls: 0 for no effect and ±100 for the full control effect; nearly all actives have a fitted effect of over 55% in size
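In this reporter screen, reduction of luminescence relative to DMSO vehicle indicated activity. Compounds and 5-fluorouridine were added together to 2,000 cells per well, incubated for 16 hr at 37 °C, then developed with ONE-Glo.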
NPC1 promoter act = qHTS Assay for NPC1 Promoter Activators | 2.4% of 320,000 active | Huh7 NPC1 promoter luciferase reporter, 24 h | AID 485313, 2010 | Potency, µM (titrated, usually from 9.22 µM), without a hit: top-dose activation, most hits filed as activators; also: % of control where 0% means no effect; nearly all actives have a fitted effect of over 60% in size
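Luciferase expression driven by the NPC1 promoter was measured in stably transfected Huh7 cells after a 24 h compound incubation, using a luciferase reagent and a luminescence read.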
FLuc modulator = qHTS profiling assay for firefly luciferase inhibitor/activator using purifed enzyme and Km concentrations of substrates (counterscreen for miR-21 project); purified FLuc, Km substrates, luminescence inhibition; Potency, µM (series often up to 57.5 µM), inactives show at the top dose activity change, negative = inhibition, most hits filed as inhibitors; 6.9% of 360,000 active;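 also: plate controls were vehicle for no effect and reference inhibitor for full effect; nearly all actives have a fitted effect of over 55% in size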
Target sequence (P08659 whole entry, looked up): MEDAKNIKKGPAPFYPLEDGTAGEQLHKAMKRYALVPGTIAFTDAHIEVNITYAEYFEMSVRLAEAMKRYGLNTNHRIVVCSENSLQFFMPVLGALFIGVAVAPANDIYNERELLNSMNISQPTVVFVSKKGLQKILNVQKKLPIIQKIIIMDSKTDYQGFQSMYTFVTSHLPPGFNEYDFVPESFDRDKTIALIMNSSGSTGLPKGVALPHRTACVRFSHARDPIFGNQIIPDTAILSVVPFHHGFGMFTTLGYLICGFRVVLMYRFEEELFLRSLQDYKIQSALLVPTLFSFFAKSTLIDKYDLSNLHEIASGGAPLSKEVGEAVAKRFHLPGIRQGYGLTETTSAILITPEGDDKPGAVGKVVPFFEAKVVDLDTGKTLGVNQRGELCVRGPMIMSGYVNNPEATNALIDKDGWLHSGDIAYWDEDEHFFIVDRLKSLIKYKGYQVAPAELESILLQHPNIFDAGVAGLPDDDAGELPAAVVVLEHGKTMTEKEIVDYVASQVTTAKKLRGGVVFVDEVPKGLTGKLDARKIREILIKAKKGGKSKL
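Purified P. pyralis luciferase (10nM final) with 10uM D-luciferin and 10uM ATP (Km levels) in 50mM Tris acetate pH 7.5, 10mM Mg acetate, 0.01% Tween-20, 0.05% BSA; qHTS 6-point titration, ~60 µM downward; luminescence read.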
SMN2 splice enh = qHTS Assay for Enhancers of SMN2 Splice Variant Expression | HEK293 SMN2-luciferase splicing reporter, luminescence, 30-36 h | Potency, µM (highest dose often 46.1 µM), inactives show at the top dose activity change, positive = activation, actives largely listed as activators | 2.8% of 210,000 active; also: % of control where 0% means no effect; nearly all actives have a fitted effect of over 55% in size
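HEK293 cells carry an SMN2 minigene-luciferase reporter in which exon 7 inclusion puts luciferase in frame. Cells were seeded at 2000 cells/well, attached for 10-12 hours, then exposed to compounds for 30-36 hours at 37C before ONE-Glo luminescence.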
ELG1 genotoxic = qHTS screen for small molecules that induce genotoxicity in human embryonic kidney (HEK293T) cells expressing luciferase-tagged ELG1 | HEK293T ELG1-luciferase reporter, luminescence, 16 h | Potency, µM (top dose mostly 46 µM), for the others: at the top dose activity change, positive = activation, hits mostly activators | 1.3% of 330,000 active; also: % of control where 0% means no effect; nearly all actives have a fitted effect of over 60% in size
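Luminescence read-out: rising ELG1-luciferase signal, reflecting elevated ELG1 protein under genetic stress, flags genotoxic compounds. Cells were treated for 16 hr at 37 °C before ONE-Glo detection.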
* marks the source's active call; other numbers are inactive results; ? = inconclusive; / = no result shown; [ ] = remark or other dose. Shown are actives, neighbours in structure and some others; about 9.3% of the full set was active somewhere. Calls follow the shape of the dose curve; as a rule, active = well fitted curve in the direction sought with a large enough effect; inconclusive = small, poorly fitted or top-dose-only effect, or another doubt; inactive = no such curve, though single readings can be large; an effect the other way counts as inactive or inconclusive. Potency is read from the fitted curve at half-maximal effect.

SMILES | Rab9 prom act | ELG1 DNA repair | NPC1 promoter act | FLuc modulator | SMN2 splice enh | ELG1 genotoxic
CC(=O)Nc1ccc(N/C=C/C(=O)c2ccc(C)o2)cc1 | ? | ? | 3.98µM* | 8.49µM* | -10.0% | ?
O=C(NCc1cc(C(F)(F)F)cc(C(F)(F)F)c1)C1CC(c2ccccc2C(F)(F)F)=NO1 (stereo unspecified) | -1.9% | 8.2% | -1.6% | 0.1% | / | -1.6%
COc1ccccc1C(=O)N1CCCC(c2nc(-c3cc(OC)c(OC)c(OC)c3)no2)C1 (stereo unspecified) | 0.0% | 7.31µM* | -0.7% | 2.1% | 19.8% | 0.5%
Cc1nc2ccc(NC(=O)Cc3c(F)cccc3Cl)cc2s1 | 2.51µM* | ? | 2.82µM* | 4.78µM* | / | ?
COc1ccc2c(c1)CCc1c(C(=O)Nc3c(C)nn(Cc4ccccc4)c3C)noc1-2 | -12.5% | 13µM* | -2.9% | ? | -12.6% | -12.3%
COc1ccc(Cn2c(CCC(=O)NCCC(C)C)nc3ncccc3c2=O)cc1 | -2.2% | 11.1% | -1.9% | -3.3% | / | 1.9%
Clc1ccccc1-c1nnc(-c2ccc3c(c2)OCO3)o1 | 1.26µM* | ? | 1.41µM* | 2.69µM* | 5.01µM* | -11.3%
O=C(Nc1ccnn1C1CCN(CC(O)CO)CC1)C1CCCC1 (stereo unspecified) | 1.1% | -2.8% | -1.5% | 0.0% | / | -1.8%
CCCc1ccc(OCc2nc(-c3ccc(NC(=O)c4ccco4)cc3)no2)cc1 | ? | ? | 2.51µM* | 13.5µM* | 21.0% | 16.4µM*
COc1ccc(CN(C)C(=O)c2ccc3c(=O)n4c(nc3c2)CCC4)cc1 | 1.78µM* | ? | 2.24µM* | 8.49µM* | / | ?
Cc1ccc(-c2noc(CN3CCOCC3)n2)cc1 | 2.82µM* | ? | 3.16µM* | 16.9µM* | ? | ?
Cc1ccc(CSc2nnc(SCC(=O)N/N=C/c3c(C)nn(-c4ccccc4)c3C)s2)cc1 | ? | ? | ? | 4.26µM* | 9.0% | -12.7%
CN=C1SC(CC(=O)Nc2cccc(Cl)c2Cl)C(=O)N1C (stereo unspecified) | 0.6% | 0.0% | 0.4% | 1.3% | -11.0% | -0.5%
Cc1nc(Sc2nnnn2-c2ccccc2)c(C#N)c(C)c1C | 4.8% | -0.3% | -2.8% | 1.4% | -8.1% | 0.1%
CC(=O)Nc1ccc2c(c1)nc1n2CCN(C2CCCCC2)C1 | 2µM* | ? | 3.55µM* | 23.9µM* | 12.6µM* | ?
Cc1ccc(-c2cc(C(F)F)n3ncc(C(=O)N4CCCCC4c4cccnc4)c3n2)cc1 (stereo unspecified) | -5.9% | 18.3µM* | -0.4% | 3.3% | -56.1% | -6.3%
O=C(NN1C(=O)/C(=C\c2cccnc2)SC1=S)c1ccco1 | 0.2% | 3.4% | -8.6% | -16.9% | 8.6% | -3.6%
CN(C(=O)COC(=O)c1cn(-c2ccccc2)nc1-c1ccccc1)C1CCS(=O)(=O)C1 (stereo unspecified) | 10.8% | -12.4% | -4.0% | ? | -5.0% | -0.8%
O=Cc1ccc(O)c2ncccc12 | -48.0% | 2.31µM* | -32.0% | 0.1% | / | -11.4%
Cc1nn(-c2ccccc2)c(C)c1C(=O)OCC(=O)NC12CC3CC(CC(C3)C1)C2 | 12.4% | 20.6µM* | 2.3% | -13.7% | -37.0% | -9.6%
NC(=O)C1CCN(c2nc(-c3ccc(N4CCCCC4)nc3)cs2)CC1 | / | / | / | 4.78µM* | / | /
Cc1nc2ccc(NC(=O)N3CCCCC3)cc2nc1C | ? | ? | 7.3% | -15.1% | 3.2% | 2.5%
CCOc1ccc(CCNC(=O)CN2C(=O)COc3ccc(S(=O)(=O)N(CC)CC)cc32)cc1 | / | / | / | -7.2% | -13.8% | /
Cc1ccc(C)c(NC(=O)/C(C#N)=C/c2ccc[nH]2)c1 | 13.7% | 1.9% | 23.6% | -3.6% | / | -0.3%

Compound activity: PubChem, National Center for Advancing Translational Sciences (NCATS)
